Screening data as filed in PubChem.
SARS PLpro yeast: inhibitors of SARS-CoV papain-like protease in yeast; S. cerevisiae expressing SARS-CoV PLpro, growth rescue; Potency, µM (top dose mostly 32.9 µM), inactives show at the highest dose activity, positive = growth rescue, usual class: activators; actives 0.19% (n = 330,000); calls by dose curve; further: 0% is about no effect; nearly all actives have a fitted effect of over 55% in size
Sm TGR block: blocks Schistosoma mansoni thioredoxin glutathione reductase. Q962Y6. purified TGR, DTNB reduction, TNB absorbance 405 nm. Potency, µM (titrated, usually from 114 µM), for the others: at the highest dose activity change, negative = inhibition, actives largely listed as inhibitors. actives 3% (n = 360,000). AID 485364; active means well fitted inhibition curve with a large enough effect; inconclusive means small, poorly fitted or top-dose-only effect; inactive means no such curve, though single readings can be large or run the other way; further: on the % scale 0 is the no-effect control and ±100 the full control effect; nearly all actives have a fitted effect of over 60% in size
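First, TGR (20 nM dispensed) and NADPH were mixed with compound. Second, a 15 min room-temperature incubation followed. Third, further NADPH and then DTNB were added to start the reaction. Finally, TNB absorbance was monitored kinetically.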
Active calls of the source: *; ? = inconclusive; / = no result given; [ ] = dose if it differs, or a comment. Hits are enriched below; roughly 3% of the tested compounds scored in any of these assays. Potency means the concentration at half of the fitted maximal effect.

SMILES	SARS PLpro yeast	Sm TGR block
COc1cccc(/C=N/NC(=S)Nc2cccc(S(=O)(=O)N(C)C)c2)c1	-0.7%	9.2%
COc1cc(NC(=O)CSC2=Nc3ccccc3N=C(c3ccc(F)cc3)C2)cc(OC)c1	/	-0.9%
COc1ccc(C(=O)N/C(=C\c2ccco2)C(=O)NCc2ccco2)cc1	?	44.7µM*
Cc1ccc(NC(=O)c2ccccc2Cl)cc1-n1cnnn1	0.6%	-0.4%
Cc1ccc(C(CC(=O)Nc2ccc(F)c(Cl)c2)N2Cc3ccccc3C2=O)cc1 (centres undefined)	/	-0.2%
CCN(CC)S(=O)(=O)c1ccc(C(=O)NC2CC(=O)N(c3ccc(OC)c(OC)c3)C2)cc1 (centres undefined)	/	2.1%
COc1ccc(CCNC(=O)Cn2nnc(-c3ccc(Cl)cc3)n2)cc1OC	/	10.3%
COc1ccc(-c2cc(C(F)(F)F)nc(SCC(=O)Nc3cc(C)on3)n2)cc1	-13.7%	11.3%
CCC(Sc1nnc(-c2ccc(OC)cc2)c(-c2ccc(OC)cc2)n1)C(=O)Nc1cccc(OC)c1 (centres undefined)	/	11.9%
CCOCCCNC1=C(Cl)C(=O)c2ccccc2C1=O	-4.8%	1.78µM*
Cc1cccc(Cn2c(=O)n(CCc3ccccc3)c(=O)c3sc4ccccc4c32)c1	/	-9.1%
CCN(CC)c1ccc(C(=O)N/N=C/c2ccccc2OC(F)F)cc1	8.91µM*	-0.3%
C/C(=N/NS(=O)(=O)c1ccc(Cl)cc1)c1ccncc1	-0.8%	28.2µM*
CCN1CCN(C(c2ccccc2Cl)c2c(O)cc(C)n(CCOC)c2=O)CC1 (centres undefined)	/	3.55µM*
COc1ccc(NC(=O)CCS(=O)(=O)c2nc(-c3ccc4c(c3)OCO4)cc(C(F)(F)F)n2)cc1	/	79.4µM*
Cc1cc(SCNC(=O)c2ccccc2)nc(C(C)C)n1	19.2%	11.2µM*
Cc1ccc(NC(=O)Cn2c(=O)n(CCc3ccccc3)c(=O)c3c4c(sc32)CCCC4)c(C)c1	/	0.4%
Oc1ccc(/C=N/N2CCCCC2)cc1O	4.7%	2.82µM*
COc1ccc(Nc2nc3cc(Cl)c(Cl)cc3n3cnnc23)cc1Cl	/	-13.0%
Cc1cccc(C)c1OCc1nc2c3cnn(-c4cccc(F)c4)c3ncn2n1	/	-1.5%
CCc1ccc(NC(=O)CC2C(=O)N(c3cccc(OC)c3)C(=O)N2Cc2ccco2)cc1 (centres undefined)	/	39.8µM*
O=C(CCS(=O)(=O)c1ccc(Cl)cc1)N1CCN(c2ccc(F)cc2)CC1	0.2%	-1.0%
O=C(Nc1cc(Cl)cc(Cl)c1)c1cc(S(=O)(=O)N2CCC3(CC2)OCCO3)ccc1F	/	3.6%
Cc1cc(C)nc(Nc2cccc(C(F)(F)F)c2)n1	-0.6%	-20.5%
COc1ccc(CNC(=O)CCCOc2cc(=O)n(C)c3ccccc23)cc1	-4.9%	1.0%
SMILES	SARS PLpro yeast	Sm TGR block
CC(=O)c1ccc(NC(=O)c2ccc(-c3ccc(Cl)cc3)o2)cc1	/	39.8µM*
COc1cccc(NC(=O)CCC(=O)NCc2ccco2)c1	3.9%	-11.1%
O=C(c1cccn1-c1nnc(N2CCCC2)s1)N1CCN(c2ccc(F)cc2)CC1	/	5.0%
CC(C)SC1=NC(C)(C)C=C(/C=C/c2c(Cl)cccc2Cl)N1	-14.8%	20µM*
Clc1cccc(Cl)c1/C=C/c1nc2ccccc2[nH]1	-47.9%	-22.0%
NNC(=S)Nc1ccc(Cl)cc1	2.6%	-35.9%
O=C1CCCC2=C1C(c1cccs1)Nc1ccc3ncccc3c12 (centres undefined)	0.3%	-0.6%
CCn1c(=O)c2cc(C(=O)N3CCN(c4cccc(Cl)c4)CC3)sc2c2ccccc21	/	18.4%
COc1ccc(N(Cc2ccccc2)C(=O)c2nc(S(C)(=O)=O)ncc2Cl)cc1	/	5.62µM*
O=C(NNC(=O)c1cc(-c2ccco2)nc2ccccc12)c1ccccc1	-1.7%	11.2µM*
CCc1ccc(NC(=O)CSc2nnc(-c3cc4occc4n3C)n2-c2ccccc2C)cc1	/	2.7%
CC(=O)c1ccc(N2CCN(C(=O)C3CCN(S(=O)(=O)c4cccc5nonc45)CC3)CC2)cc1	/	6.3%
COc1cc(NC(=O)Cn2ncc(Cl)c(Cl)c2=O)c(C)cc1[N+](=O)[O-]	-3.3%	39.8µM*
O=C(Nc1ccc(Br)c2cccnc12)c1cccc2ccccc12	/	0.0%
Clc1ccccc1/C=N/Nc1cc(N2CCOCC2)ncn1	-0.3%	-0.3%
CCN1CCN(CC2COc3ccccc3O2)CC1 (centres undefined)	-0.2%	1.9%
COc1ccc(/C(O)=C2/C(=O)C(=O)N(CCCN(C)C)C2c2ccc(C)o2)cc1Cl (centres undefined)	3.0%	44.7µM*
COc1ccc2nc3oc(C(=O)N4CCN(c5cc(C)ccc5C)CC4)cc3cc2c1	/	89.1µM*
COc1ccc(-c2cc(C(=O)NCc3ccco3)c3ccccc3n2)cc1	-5.3%	39.8µM*
CCOCC(=O)Nc1ccc(-c2cn3c(C)csc3n2)cc1	/	3.9%
O=C(CCc1ccccc1)NCc1ccncc1	-2.0%	-1.3%
CCn1cc(/C=C(\NC(=O)c2ccccc2Cl)C(=O)NCCCn2ccnc2)c2ccccc21	/	-19.8%
O=C(NNC(=O)c1ccccc1O)c1ccc(-c2ccc([N+](=O)[O-])cc2)o1	4.1%	0.0%
Cc1cc(C)cc(NC(=O)CCc2ccc(C)o2)c1	-3.6%	-14.7%
COc1ccc(-c2nnc(SCC(=O)Nc3ccc(C)c(C)c3)s2)cc1	/	8.7%
SMILES	SARS PLpro yeast	Sm TGR block
CCc1ccc(-c2nn(CC(=O)NC3CCCC3)c3c2cnc2ccc(C)cc23)cc1	/	-2.6%
NC(=O)C1CN(S(=O)(=O)c2ccc(Cl)cc2F)c2ccccc2O1 (centres undefined)	0.4%	39.8µM*
COc1ccc(C(CNC(=O)c2oc3ccccc3c2C)N2CCCCC2)cc1 (centres undefined)	/	-1.3%
O=C(CSc1nc2c(c(=O)[nH]1)CN(Cc1ccc(F)cc1)CC2)Nc1cccc(C(F)(F)F)c1	/	-0.8%
Cn1cc(Br)c(C(=O)NNC(=O)c2cccc(Br)c2)n1	0.8%	35.5µM*
CCOc1cc(C2C(C#N)=C(N)OC(C)=C2C(C)=O)cc(Br)c1O (centres undefined)	-0.3%	50.1µM*
Cc1cc(C)cc(NS(=O)(=O)c2ccc3c(c2)CCCN3C(=O)C2CCC2)c1	/	0.4%
Cc1cc(=O)[nH]c2nnc(SCc3ccccc3F)n12	/	6.9%
COc1cccc2c1Oc1ncccc1N(C(=O)CCC(=O)NC(C)C)C2	/	-1.1%
COc1ccc(Cn2ccc3nc(C)c(C(=O)N4CCN(c5cc(C)ccc5C)CC4)cc3c2=O)cc1	/	-3.6%
COc1ccc(-c2cc(C(F)(F)F)nc(SCC(=O)N3CCOCC3)n2)cc1OC	0.9%	3.8%
O=C(NC1CCCC1)c1ccc2nc[nH]c2c1	-0.6%	8.4%
Fc1ccccc1NC(=S)Nc1ccc(Br)cc1	-22.5%	50.1µM*
COc1ccc(CNC(=O)c2ccc(Cn3cc(Cl)cn3)o2)cc1	1.9%	14.1µM*
COc1ccccc1NC(=O)C1CCCN(c2ncnc3onc(-c4ccc(F)cc4)c23)C1 (centres undefined)	/	5.8%
Cc1ccc(N2CCN(C(=O)c3c(C)oc4ncn(CC(C)C)c(=O)c34)CC2)c(C)c1	/	4.9%
COc1ccc(CCNC(=O)CN2C(=O)COc3ccc(C)cc32)cc1OC	/	0.0%
O=C(Nc1ccccc1)c1cccc(Cn2cc(C(F)(F)F)ccc2=O)c1	0.3%	11.1%
